This note sets out measurements from PubChem BioAssay AID440 (NMMLSC, 2006).

What is called inhibition is the relative decrease from the control value, in per cent.

Among all 24,000 compounds or so, about 180 (0.75%) were called active. What follows is part of a selection rich in actives, with near analogues and random picks from the rest. Values without a mark were called inactive. Cut-off read from the data, not from the text of the source: active = inhibition above about 30%; inconclusive = no clear call, values can overlap the other calls; inactive = below that.

The target of the assay is fMet-Leu-Phe receptor (Homo sapiens) (UniProt P21462). Put plainly: human FPR ligands by binding competition, primary screen, cell-based, FPRL1 counter-screen, flow cytometry (AID 440).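 Note: 0% = buffer wells and 100% = receptor blocker peptide wells.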 Particulars: FPR-expressing cells, fluorescent ligand binding, hits give high values, concentration not given here. In general terms: A counterscreen serves to expose hits that act by an unwanted route or on another target.
Sequence of fMet-Leu-Phe receptor (Homo sapiens) (P21462 whole entry, looked up): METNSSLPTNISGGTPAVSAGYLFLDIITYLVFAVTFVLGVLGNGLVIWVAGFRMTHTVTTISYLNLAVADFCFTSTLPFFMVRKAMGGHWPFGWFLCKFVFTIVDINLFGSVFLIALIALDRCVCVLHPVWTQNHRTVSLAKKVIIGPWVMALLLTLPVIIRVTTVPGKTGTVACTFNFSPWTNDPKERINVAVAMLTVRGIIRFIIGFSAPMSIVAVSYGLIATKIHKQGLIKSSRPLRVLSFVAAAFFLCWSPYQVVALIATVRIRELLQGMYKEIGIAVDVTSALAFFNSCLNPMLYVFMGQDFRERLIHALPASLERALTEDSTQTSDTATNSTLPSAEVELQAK
In the case of `COc1cccc(N2C(=O)CC(N3CCN(S(=O)(=O)c4ccccc4)CC3)C2=O)c1` (stereo not given), the inhibition was -0.8%.
Then `Cc1c2cnn(-c3ccccc3)c(=O)c2c(C)n1CCCC(=O)N1CCN(C)CC1`, with 1.2%; and `CCOC(=O)c1ccn(-c2nc(-c3ccco3)cc(C(F)(F)F)n2)n1`, with 5.4%.
For `O=C(O)[C@@H]1CCCN1c1ncnc2sc3c(c12)CCC3`, the inhibition is 8.1%.
The result for `CCOc1ccc(NC(=O)CCS(=O)(=O)c2cccc3nsnc23)cc1` reads 7.6%; that for `COc1ccc(C(=O)NC(=O)CSc2nnc(-c3ccco3)n2-c2ccccc2)cc1`, -1.4%.
Then `Cc1ccc2nc(NC(=O)C3CCN(S(=O)(=O)c4ccc5c(c4)oc(=O)n5C)CC3)sc2c1`, with -18.8%.
For `CCOC(=O)N1CCC(NC(=O)Cn2cc3c(n2)CCCCC3)CC1`, the inhibition is 0%.
The result for `O=C(Nc1cccnc1)c1noc2c1CCCCC2` reads -1.9%; that for `Cc1cc(N2C(=O)C(=O)/C(=C(/O)c3ccc(Cl)cc3)C2c2cccc(Br)c2)no1` (stereo not given), 3.2%.
The result for `Nc1ccc(-n2nncc2-c2ccco2)cc1` reads 3%.
Then `O=c1c(-c2ccc3c(c2)OCCO3)c(C(F)(F)F)oc2cc(O)cc(O)c12`, with -6.7%; and `CCC1Oc2ccc(Cl)cc2N(CC(=O)O)C1=O` (stereo not given), with 4.3%.
Turning to `Cc1cc(C)cc(N(CC(=O)NCC2CCCO2)S(=O)(=O)c2c(C)noc2C)c1` (stereo not given), the inhibition was 3.2%.
`CSc1sc(C)cc1C1C(C#N)=C(N)N(c2cccnc2)C2=C1C(=O)CCC2` (stereo not given): the inhibition is 4.3%.
Turning to `CCOc1ccc2c(=O)c(-c3ccc4c(c3)OCCCO4)c(C)oc2c1`, the inhibition was -4.1%.
Then `CC(C)OC(=O)c1cc(NC(=O)C2C3CCC(O3)C2C(=O)O)cc(C(=O)OC(C)C)c1` (stereo not given), with 39.8% (active); and `CCOC(=O)c1sc(=S)n2c1[nH]c(=O)c1ccc(C(=O)OC)cc12`, with 35.8% (active); and `c1ccc(COc2nsnc2N2CCOCC2)cc1`, with -1.9%.
The result for `O=C1c2ccncc2C(=O)N1C1CCCCC1` reads 0.9%; that for `O=C(c1ccccc1)c1cccn1CC(=O)N1CCN(c2ccc(F)cc2)CC1`, 0.2%; that for `CC(=O)C1=C(O)C(=O)N(c2ccc(S(N)(=O)=O)cc2)C1c1ccccc1F` (stereo not given), -10.4%.
Regarding `CC1=C(C)CC2C(=O)N(c3cccc4ccccc34)C(=O)C2C1` (stereo not given), the inhibition is -2.3%.
The result for `CCN(Cc1ccccc1)C(=O)CSc1nc(C)cc2c1C(=O)OC2` reads 2%.
Then `CC1CCN(c2oc(-c3ccccc3F)nc2C#N)CC1`, with -10.3%; and `CN(C)CCCNC(=O)c1ccc2[nH]c3ccccc3c2c1`, with 3.7%.
Regarding `COc1cc(C2C(C(=O)c3ccc(C)o3)=C(O)C(=O)N2Cc2cccnc2)ccc1O` (stereo not given), the inhibition was 40.6% (active).
Then `CCOC(=O)Cn1c2c(c(-c3ccccc3OC)cc1=O)CCCC2`, with 10.1%.
For the compound `CN1CCCC(OC(=O)COc2ccc(Br)cc2)C1` (stereo not given), the inhibition is -3%.
Then `COC(=O)c1c(-c2ccc(C)cc2)csc1N`, with 7%; and `COc1cccc(-n2cc(C(=O)O)c3ccccc3c2=O)c1`, with -2.1%; and `CCOc1ccc(CCNC(=O)C2CCN(c3ccc(N4CCOCC4)nn3)CC2)cc1OCC`, with -8.8%.
For `O=C(O)C1CCCCC1C(=O)Nc1ccc(Cl)cc1` (stereo not given), the inhibition is -10.1%.
Then `CCOC(=O)CN1CC23C=CC(O2)C(C(=O)Nc2ccc(F)cc2)C3C1=O` (stereo not given), with -4.5%; and `CCOC(=O)Cn1c(N)c(C(=O)OC)sc1=S`, with 1.5%.
Then `COc1ccc(C2CC(c3ccc(Cl)cc3Cl)Nc3nc(N)nn32)cc1OC` (stereo not given), with 6.7%; and `COc1ccc(/C(O)=C2\C(=O)C(=O)N(Cc3ccco3)C2c2ccc(OC)cc2OC)cc1` (stereo not given), with 38% (active).
Consider `Cc1ccc(NC(=O)CN(C)S(=O)(=O)c2cnc[nH]2)cc1C`, for which the inhibition is -11.5%.
For the compound `CCOC(=O)c1c(C)c(C(=O)NCCc2ccc(S(N)(=O)=O)cc2)c(C)n1CC`, the inhibition is -11.9%.
The result for `CCCCOc1ccc(C(=O)NCc2ccco2)cc1` reads 0.1%; that for `O=C1C(=O)N(CCN2CCOCC2)C(c2ccccn2)/C1=C(/O)c1ccc(Cl)cc1` (stereo not given), 13.6%; that for `Nc1nonc1-c1noc(-c2ccc(Br)o2)n1`, -6.7%.
Then `O=c1c(-c2ccccc2)coc2c(CN3CCOCC3)c(O)ccc12`, with -5.5%; and `CCOC(=O)c1ccc(-n2c(C)nc3c(cnn3-c3ccccc3C)c2=O)cc1`, with -9.5%; and `O=C(C1CCN(S(=O)(=O)c2cccs2)CC1)N1CCCCCC1`, with 2.5%.
Then `COc1ccccc1N1CCN(C(=O)c2c(-c3c(Cl)cccc3Cl)noc2C)CC1`, with 6.9%; and `COCc1cc(C)nc(SCC(=O)Nc2cccc(C)c2)c1C#N`, with -8.6%; and `O=C(Cn1c(=O)n(Cc2ccco2)c(=O)c2ccccc21)NCC1CCCO1` (stereo not given), with 5.8%.
Regarding `O=C(COC(=O)c1ccccc1C(=O)c1ccccc1)c1ccco1`, the inhibition is -1%.
Then `CCN(CC)CCNC(=O)Cn1cnc2sc(C)c(S(=O)(=O)N3CCOCC3)c2c1=O`, with -9.4%; and `CCOC(=O)N1CCN(C(=O)c2cc3c(-c4ccc(Cl)cc4)nn(C)c3s2)CC1`, with 8.5%; and `CCOc1ccc(N(CC(=O)OC)S(=O)(=O)c2c(C)noc2C)cc1`, with -18.8%.
The result for `CC1Cc2cc(/C(O)=C3\C(=O)C(=O)N(CCN4CCOCC4)C3c3ccccc3F)ccc2O1` (stereo not given) reads 18.6%; that for `CCCC(=O)C1=C(N(C)c2ccccc2)CC(C)(C)C(C(=O)OC)C1=O` (stereo not given), 1.9%.
Then `CCCOc1ccc(C2C(C(=O)c3ccc(C)o3)=C(O)C(=O)N2CCCn2ccnc2)cc1` (stereo not given), with 52.8% (active).
Take `O=C(Nc1ccc(Cl)cn1)Nc1cccs1`: the inhibition is -2.2%.
Regarding `O=C(C1=C(O)C(=O)N(Cc2ccccc2)C1c1cccnc1)c1ccco1` (stereo not given), the inhibition was 36% (active).
For `O=C(Nc1ccn(Cc2ccc(F)cc2)n1)c1ccncc1`, the inhibition is -7.7%.
The result for `O=C(Cn1nnc(-c2ccc(CN3CCOCC3)cc2)n1)NC1CCCCC1` reads 5.2%; that for `CCC(C)(C(=O)NC1CCCC1)N(C(=O)CNC(C)=O)c1ccc(C)cc1` (stereo not given), 5.8%.
